Source: PubChem (Broad Institute)
The sample as a whole holds a higher share of hits than the screen did.
PD-1 reversal = reversal of PD-1 mediated T-cell inhibition; primary human CD4 T cells, PD-L1 beads, CellTiter-Glo 96 h; AID 2316; 29,000 tested, under 10 active; activation, % (no concentration beside the values); call rule not given here;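 note: 0% = median vehicle wells and 100% = positive control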
NOMO-1 viab = STK33 inhibitor candidate reducing NOMO-1 cell viability; actives 7.5% (n = 37,000); NOMO-1 AML viability, CellTiter-Glo luminescence, 72 h; inhibition, % (no concentration beside the values); in the data active = inhibition above about 80%; inconclusive = no clear call, values can overlap the other calls
STK33 kin inh = blocks human STK33 kinase activity | AID 2322 | Q9BYT3 | ADP-Glo luminescence, MBP substrate | actives 0.44% (n = 27,000) | inhibition, % at 12.5 µM; in the data active = inhibition above about 20%; inconclusive = no clear call, values can overlap the other calls
Target sequence (Q9BYT3 whole entry, looked up): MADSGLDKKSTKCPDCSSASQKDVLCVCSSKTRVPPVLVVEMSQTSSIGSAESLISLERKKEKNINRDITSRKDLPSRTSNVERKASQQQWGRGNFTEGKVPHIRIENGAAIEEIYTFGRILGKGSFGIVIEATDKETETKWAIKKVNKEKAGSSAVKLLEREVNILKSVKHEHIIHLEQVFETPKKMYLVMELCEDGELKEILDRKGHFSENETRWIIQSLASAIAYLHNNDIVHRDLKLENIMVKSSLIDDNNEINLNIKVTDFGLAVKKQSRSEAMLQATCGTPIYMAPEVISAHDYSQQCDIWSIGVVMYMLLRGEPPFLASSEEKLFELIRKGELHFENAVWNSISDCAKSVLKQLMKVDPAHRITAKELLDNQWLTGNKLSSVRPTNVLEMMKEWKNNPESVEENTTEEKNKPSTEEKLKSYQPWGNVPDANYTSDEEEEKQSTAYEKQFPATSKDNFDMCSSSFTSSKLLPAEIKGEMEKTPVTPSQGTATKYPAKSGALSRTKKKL
Numbers without * were called inactive; ? = inconclusive; nt = not tested or not shown.

SMILES | PD-1 reversal | NOMO-1 viab | STK33 kin inh
COc1cccc(C=C2C(=O)c3ccccc3C2=O)c1OC(C)C | -3.5 | 104.5* | nt
C[C@H]1CN([C@@H](C)CO)C(=O)c2cccc(NC(=O)Nc3ccccc3)c2O[C@@H]1CN(C)Cc1ccc(C(=O)Nc2ccccc2N)cc1 | -5.0 | 127.1* | nt
Cc1cc(C(=O)Nc2ccc(OCC(=O)O)cc2)ccc1[N+](=O)[O-] | nt | -14.8 | -0.1
C=C1C(=O)O[C@@H]2/C=C(/CO)CC/C=C(/C=O)C[C@@H](O)[C@@H]12 | -9.6 | 108.6* | -2.8
O=C(N[C@H](COC(=O)[C@H](Cc1ccccc1)NC(=O)c1ccccc1)Cc1ccccc1)c1ccccc1 | -1.1 | ? | -1.4
C[C@@H]1CN([C@@H](C)CO)C(=O)c2cccc(NC(=O)Nc3ccc(F)cc3)c2O[C@@H]1CN(C)Cc1ccc(C(=O)Nc2ccccc2N)cc1 | -1.8 | 140.5* | nt
C=C(C)C(=O)O[C@H]1[C@H]2C(=C)C(=O)O[C@@H]2C[C@@H](C)/C=C/C(=O)[C@](C)(O)[C@@H]1OC(=O)C(=C)C | -10.8 | 107.5* | -1.0
CSc1nc2sc3c(c2c2nnc(SCC(=O)Nc4ccccc4)n12)CCC3 | -3.6 | 128.7* | 8.2
COC(=O)c1cccc2oc3cc(CO)cc(O)c3c(=O)c12 | -0.8 | 70.7 | -3.6
Cc1noc(C)c1S(=O)(=O)Nc1ccc2c(c1)C(=O)N([C@@H](C)CO)C[C@@H](C)[C@@H](CN(C)Cc1ccc(Cl)c(Cl)c1)O2 | -0.2 | 81.7* | nt
C[C@@H]1CN([C@H](C)CO)C(=O)c2cccc(NC(=O)c3nc4ccccc4s3)c2O[C@H]1CN(C)Cc1ccc(C(=O)Nc2ccccc2N)cc1 | -1.4 | 119.8* | nt
COC(=O)C(CC#Cc1ccc2c(c1)[C@]1(C(=O)N2)[C@H](C(N)=O)[C@H]2C(=O)O[C@H](c3ccccc3)[C@H](c3ccccc3)N2[C@@H]1c1ccc(O)cc1)C(=O)OC | nt | nt | 7.1
C[C@@H]1CN([C@H](C)CO)C(=O)Cc2cc(NC(=O)Nc3ccc(C(F)(F)F)cc3)ccc2O[C@H]1CN(C)C(=O)NC1CCCCC1 | nt | 14.4 | -6.4
N#CCCCN1C(=O)C(O)(CC(=O)c2ccc(Br)s2)c2ccccc21 (centres undefined) | -0.7 | 46.6 | -1.5
COc1ccc(NC(=O)Nc2ccc3c(c2)C(=O)N([C@H](C)CO)C[C@H](C)[C@H](CN(C)Cc2ccc(-c4ccccc4)cc2)O3)cc1 | 0.1 | 28.5 | 0.9
CC(C)c1cc(C(C)C)c(N)c(C(C)C)c1 | -0.7 | 0.0 | nt
C[C@@H]1CN([C@H](C)CO)C(=O)Cc2cc(NC(=O)CCCCCC(=O)Nc3ccccc3N)ccc2O[C@H]1CN(C)Cc1ccc2c(c1)OCO2 | 0.2 | 49.4 | nt
CC1(C)CC(=O)C2=C(C1)Nc1ccc3ccccc3c1C2c1cccnc1 (centres undefined) | -1.9 | ? | nt
C[C@H](CO)N1C[C@H](C)[C@@H](CN(C)Cc2ccc(Oc3ccccc3)cc2)Oc2ccc(NC(=O)Nc3ccccc3)cc2C1=O | -1.7 | ? | nt
CCCN1C(=O)C(O)(CC(=O)c2ccc(OC)c([N+](=O)[O-])c2)c2ccccc21 (centres undefined) | nt | 117.9* | -0.8
CN(CC(=O)N1CCC(C(N)=O)CC1)S(=O)(=O)c1ccc(F)cc1 | -0.8 | -6.4 | -2.7
COc1ccc2nc(Nc3nc(C)c(CCC(C)C)c(=O)[nH]3)nc(C)c2c1 | -2.0 | 66.0 | -0.5
O=C(C/C(=C1/CCc2ccccc2C1=O)c1ccccc1)c1ccccc1 | -0.6 | 114.9* | nt
COc1ccc(C(=O)CC2(O)C(=O)N(Cc3ccc(Cl)c(Cl)c3)c3ccccc32)cc1OC (centres undefined) | 0.8 | 43.4 | -1.6
COC(=O)c1c(C)cc2c(c(C)c1=O)OC1(C2)C(C)CCC2C(C)(C)OC(=O)C=CC21C (centres undefined) | -9.8 | 106.9* | -1.4
SMILES | PD-1 reversal | NOMO-1 viab | STK33 kin inh
C[C@H](CO)N1C[C@H](C)[C@@H](CN(C)Cc2ccc(C(F)(F)F)cc2)Oc2c(NC(=O)c3ccc(-c4nccs4)cc3)cccc2C1=O | -6.0 | 115.5* | nt
C[C@H]1CN([C@@H](C)CO)C(=O)c2cc(NC(=O)Cc3ccccc3)ccc2O[C@@H]1CN(C)Cc1ccc(Oc2ccccc2)cc1 | nt | 92.8* | nt
CCOCCCNc1nc2c([nH]1)c(=O)n(C)c(=O)n2C | 0.2 | 7.6 | -3.4
C[C@H]1CN([C@@H](C)CO)C(=O)Cc2cc(NC(=O)Nc3ccc4c(c3)OCO4)ccc2O[C@H]1CN(C)CC1CCCCC1 | 3.0 | 31.0 | 0.2
Cc1cc(C)cc(N(C(C)C(=O)Nc2cccc3ccccc23)S(C)(=O)=O)c1 (centres undefined) | -1.9 | 1.0 | 5.5
Cc1ccc(S(=O)(=O)Nc2ccc3c(c2)CC(=O)N([C@H](C)CO)C[C@@H](C)[C@H](CN(C)Cc2ccccc2)O3)cc1 | 1.5 | 4.9 | 0.5
O=C(CSc1nc2ccccc2c(=O)[nH]1)Nc1ccc(F)cc1F | nt | 0.0 | 0.0
C[C@@H]1CN([C@H](C)CO)C(=O)c2cccc(NC(=O)Nc3ccc(C(F)(F)F)cc3)c2O[C@H]1CN(C)Cc1ccc2c(c1)OCO2 | -7.8 | 104.2* | nt
COC(=O)C1=CO[C@@H](OC2OC(O)C(O)C(O)C2CO)[C@H]2[C@@H]1C=CC21C=C([C@H](C)OC(=O)/C=C/c2ccc(OC3OC(CO)C(O)C(O)C3O)cc2)C(=O)O1 (some centres undefined) | 1.7 | 20.2 | 0.0
CNC(=O)C(C)N(c1cc(C)cc(C)c1)S(C)(=O)=O (centres undefined) | nt | 23.2 | 1.5
C[C@@H]1CN([C@H](C)CO)C(=O)Cc2cc(NC(=O)Nc3ccccc3)ccc2O[C@H]1CN(C)CC1CC1 | 2.7 | -14.4 | -0.7
COc1ccc(C2(CNC(=O)c3ccc(OC)c([N+](=O)[O-])c3)CCCC2)cc1OC | -3.1 | 13.7 | -2.7
NNC(=O)c1cccc(Cn2cccn2)c1 | 0.3 | -16.8 | nt
Cc1noc(C)c1S(=O)(=O)N(C)C[C@H]1Oc2ccc(NC(=O)Nc3ccccc3)cc2CC(=O)N([C@@H](C)CO)C[C@@H]1C | -0.9 | 29.2 | -5.3
Cc1cc(C)c(NC(=O)CCNC2CCCCC2)c(C)c1 | -0.6 | 32.0 | nt
CCc1nc2n[nH]c(N)c2c2c1COC(C)(C)C2 | -1.4 | -4.6 | nt
CNC(=S)Nc1cc(Cl)cc(Cl)c1 | 0.3 | 16.3 | nt
C[C@H](CO)N1C[C@H](C)[C@H](CN(C)CC2CCCCC2)Oc2ccc(NS(=O)(=O)c3ccc(Cl)cc3)cc2CC1=O | -5.0 | 97.4* | -0.2
COc1cc(-c2nnc(SCC(=O)c3ccco3)n2C)cc(OC)c1OC | -1.3 | 3.7 | -0.3
O=C(O)COc1ccc(C(=O)Nc2ccc(F)cc2)cc1 | -0.3 | 37.7 | 1.1
C=C(C)C(=O)OC1CC(CO)CCC/C(CO)=C\C2OC(=O)C(=C)C21 (centres undefined) | nt | nt | -5.7
COc1c(-c2coc3cc4c(cc3c2=O)CC(O)C(C)(C)O4)ccc2c1C=CC(C)(C)O2 (centres undefined) | nt | 101.5* | 5.4
CCn1c(SCC(=O)Nc2c(Cl)cc(Cl)cc2Cl)nnc1-c1ccc(OC)cc1 | -1.3 | 1.3 | 2.0
CCOC(=O)c1cnc2c(c(C)nn2C)c1Sc1nnc(SC)s1 | -5.5 | 125.1* | nt
O=C1O[C@@H](c2ccccc2)[C@@H](c2ccccc2)N2[C@@H](c3ccccc3OCCO)[C@]3(C(=O)Nc4ccc(C#CC5(O)CCCCCC5)cc43)[C@@H](C(=O)Nc3nc4ccccc4s3)[C@H]12 | nt | nt | 3.3
SMILES | PD-1 reversal | NOMO-1 viab | STK33 kin inh
C[C@@H]1O[C@@H](O[C@@H]2[C@@H](O)[C@H](O[C@@H]3[C@@H](O)[C@@H](O)[C@H](O[C@H]4[C@H](OC(=O)[C@]56CCC(C)(C)C[C@H]5C5=CCC7[C@@]8(C)C[C@H](O)[C@H](O[C@@H]9O[C@H](C(=O)O)[C@@H](O)[C@H](O)[C@H]9O)[C@@](C)(CO)C8[C@H](O)C[C@@]7(C)[C@]5(C)C[C@H]6O)OC[C@H](O)[C@@H]4O)O[C@H]3C)OC[C@H]2O)[C@H](O)[C@H](O)[C@H]1O (some centres undefined) | 2.5 | 19.2 | 22.8*
Cc1nc(-c2cc(C#N)c(SCCC(=O)OC(C)(C)C)nc2C)cs1 | 0.6 | 36.2 | nt
C[C@@H]1CN([C@H](C)CO)C(=O)c2cc(NC(=O)Nc3cccc4ccccc34)ccc2O[C@@H]1CN(C)C(=O)Nc1ccc(C(F)(F)F)cc1 | nt | 21.9 | nt
CCOc1ccccc1NC(=O)c1ccccc1N(C)S(=O)(=O)c1ccc(C)cc1 | nt | 45.6 | 2.4
NNC(=O)c1cc2c(s1)-c1ccccc1CC2 | -21.7 | 42.4 | 14.8
C[C@H]1CN([C@@H](C)CO)C(=O)Cc2cc(NC(=O)Nc3ccc4c(c3)OCO4)ccc2O[C@H]1CN(C)S(=O)(=O)c1ccc(Cl)cc1 | nt | 127.0* | nt
